These results are taken from PMC11006913.

Residue numbers refer to the chain shown, from its start.

Assay in all cases: PBM; 200 nM protein, PBS
What all share (settings): dsDNA, one strand shown

The target in test [1] is T1, SIX6 (Homo sapiens, UniProt O95475 114-200, L167I).
T1 sequence: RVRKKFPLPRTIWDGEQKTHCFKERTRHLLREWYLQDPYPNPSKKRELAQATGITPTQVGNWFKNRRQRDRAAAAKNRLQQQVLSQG

For test [2], the target named is T2, SIX6 (Homo sapiens, UniProt O95475 114-200, L143V).
T2 sequence: T1 sequence with L30V, I54L

Test [3] has as its target T3, SIX6 (Homo sapiens, UniProt O95475 114-200, H141N).
T3 sequence: T1 sequence with H28N, I54L

In test [4] the target is T4, SIX6 (Homo sapiens, UniProt O95475 114-200, T165P).
T4 sequence: T1 sequence with T52P, I54L

Test [5] addresses T5, SIX6 (Homo sapiens, UniProt O95475 114-200, L167M).
T5 sequence: T1 sequence with I54M

Test [6] concerns the target T6, SIX6 (Homo sapiens, UniProt O95475 114-200, L143M).
T6 sequence: T1 sequence with L30M, I54L

Test [7] deals with T7, SIX6 (Homo sapiens, UniProt O95475 114-200, L143I).
T7 sequence: T1 sequence with L30I, I54L

Test [8] deals with T8, SIX6 (Homo sapiens, UniProt O95475 114-200, T165G).
T8 sequence: T1 sequence with T52G, I54L

Test [9] has as its target T9, SIX6 (Homo sapiens, UniProt O95475 114-200, T139Q).
T9 sequence: T1 sequence with T26Q, I54L

The target in test [10] is T10, SIX6 (Homo sapiens, UniProt O95475 114-200, T165A).
T10 sequence: T1 sequence with T52A, I54L

The target of test [11] is T11, SIX6 (Homo sapiens, UniProt O95475 114-200, L167V).
T11 sequence: T1 sequence with I54V

Test [12] addresses T12, SIX6 (Homo sapiens, UniProt O95475 114-200).
T12 sequence: T1 sequence with I54L

The target of test [13] is T13, SIX6 (Homo sapiens, UniProt O95475 114-200, T165I).
T13 sequence: T1 sequence with T52I, I54L

For the sequence AGTTCGGG, the binding signal was 8.99 upbm affinity estimate (log intensity, higher = more binding, comparable within an allelic series) in [1]; 9 upbm affinity estimate (log intensity, higher = more binding, comparable within an allelic series) in test [2]; 8.96 upbm affinity estimate (log intensity, higher = more binding, comparable within an allelic series) in [3]; 9.14 upbm affinity estimate (log intensity, higher = more binding, comparable within an allelic series) in test [4]; 9.03 upbm affinity estimate (log intensity, higher = more binding, comparable within an allelic series) in test [5]; 9.18 upbm affinity estimate (log intensity, higher = more binding, comparable within an allelic series) in test [6]. Further, the binding signal in test [7] was 9.05 upbm affinity estimate (log intensity, higher = more binding, comparable within an allelic series); in [8], 9.12 upbm affinity estimate (log intensity, higher = more binding, comparable within an allelic series); in test [9] it was 9.14 upbm affinity estimate (log intensity, higher = more binding, comparable within an allelic series); in [10], 8.95 upbm affinity estimate (log intensity, higher = more binding, comparable within an allelic series); in test [11], 8.74 upbm affinity estimate (log intensity, higher = more binding, comparable within an allelic series); in [12], 9.05 upbm affinity estimate (log intensity, higher = more binding, comparable within an allelic series). For the same sequence, the binding signal in [13] was 8.91 upbm affinity estimate (log intensity, higher = more binding, comparable within an allelic series).

Take CAGGTATC: the binding signal in test [1] is 10.9 upbm affinity estimate (log intensity, higher = more binding, comparable within an allelic series); in [2], 10.2 upbm affinity estimate (log intensity, higher = more binding, comparable within an allelic series); in test [3], 10.9 upbm affinity estimate (log intensity, higher = more binding, comparable within an allelic series); in test [4] it was 9.6 upbm affinity estimate (log intensity, higher = more binding, comparable within an allelic series); in [5] it was 10.5 upbm affinity estimate (log intensity, higher = more binding, comparable within an allelic series); in test [6], 10.7 upbm affinity estimate (log intensity, higher = more binding, comparable within an allelic series). The binding signal in test [7] is 10.2 upbm affinity estimate (log intensity, higher = more binding, comparable within an allelic series); in test [8], 11.1 upbm affinity estimate (log intensity, higher = more binding, comparable within an allelic series); in [9], 11.1 upbm affinity estimate (log intensity, higher = more binding, comparable within an allelic series); in [10], 11 upbm affinity estimate (log intensity, higher = more binding, comparable within an allelic series); in test [11], 10.6 upbm affinity estimate (log intensity, higher = more binding, comparable within an allelic series); in test [12], 10.9 upbm affinity estimate (log intensity, higher = more binding, comparable within an allelic series). For the same sequence, in [13], the binding signal is 10.7 upbm affinity estimate (log intensity, higher = more binding, comparable within an allelic series).

On to AGGTATCA, for which the binding signal in [1] is 11.7 upbm affinity estimate (log intensity, higher = more binding, comparable within an allelic series); in test [2] it was 10.6 upbm affinity estimate (log intensity, higher = more binding, comparable within an allelic series); in test [3], 11.8 upbm affinity estimate (log intensity, higher = more binding, comparable within an allelic series); in test [4], 9.9 upbm affinity estimate (log intensity, higher = more binding, comparable within an allelic series); in test [5], 11 upbm affinity estimate (log intensity, higher = more binding, comparable within an allelic series); in [6], 11.4 upbm affinity estimate (log intensity, higher = more binding, comparable within an allelic series). For the same sequence, the binding signal was 10.7 upbm affinity estimate (log intensity, higher = more binding, comparable within an allelic series) in test [7]; 11.8 upbm affinity estimate (log intensity, higher = more binding, comparable within an allelic series) in test [8]; 11.6 upbm affinity estimate (log intensity, higher = more binding, comparable within an allelic series) in test [9]; 11.7 upbm affinity estimate (log intensity, higher = more binding, comparable within an allelic series) in test [10]; 11.5 upbm affinity estimate (log intensity, higher = more binding, comparable within an allelic series) in [11]; 11.4 upbm affinity estimate (log intensity, higher = more binding, comparable within an allelic series) in [12]. Moreover, the binding signal in test [13] was 11.5 upbm affinity estimate (log intensity, higher = more binding, comparable within an allelic series).

On to CGTATCAA, for which the binding signal in [1] is 11.1 upbm affinity estimate (log intensity, higher = more binding, comparable within an allelic series); in test [2], 10.2 upbm affinity estimate (log intensity, higher = more binding, comparable within an allelic series); in test [3] it was 11.2 upbm affinity estimate (log intensity, higher = more binding, comparable within an allelic series); in test [4], 9.64 upbm affinity estimate (log intensity, higher = more binding, comparable within an allelic series); in [5], 10.6 upbm affinity estimate (log intensity, higher = more binding, comparable within an allelic series); in test [6] it was 11.1 upbm affinity estimate (log intensity, higher = more binding, comparable within an allelic series). Further, the binding signal is 10.3 upbm affinity estimate (log intensity, higher = more binding, comparable within an allelic series) in test [7]; 11.1 upbm affinity estimate (log intensity, higher = more binding, comparable within an allelic series) in test [8]; 11 upbm affinity estimate (log intensity, higher = more binding, comparable within an allelic series) in test [9]; 11.1 upbm affinity estimate (log intensity, higher = more binding, comparable within an allelic series) in [10]; 10.9 upbm affinity estimate (log intensity, higher = more binding, comparable within an allelic series) in [11]; 10.9 upbm affinity estimate (log intensity, higher = more binding, comparable within an allelic series) in test [12]. For the same sequence, the binding signal in [13] is 11 upbm affinity estimate (log intensity, higher = more binding, comparable within an allelic series).

On to CCGCCAGC, for which the binding signal is 9.01 upbm affinity estimate (log intensity, higher = more binding, comparable within an allelic series) in [1]; 9.02 upbm affinity estimate (log intensity, higher = more binding, comparable within an allelic series) in test [2]; 9.07 upbm affinity estimate (log intensity, higher = more binding, comparable within an allelic series) in [3]; 9.02 upbm affinity estimate (log intensity, higher = more binding, comparable within an allelic series) in test [4]; 9.06 upbm affinity estimate (log intensity, higher = more binding, comparable within an allelic series) in [5]; 9.02 upbm affinity estimate (log intensity, higher = more binding, comparable within an allelic series) in [6]. Besides, the binding signal in test [7] was 9.03 upbm affinity estimate (log intensity, higher = more binding, comparable within an allelic series); in test [8], 9.05 upbm affinity estimate (log intensity, higher = more binding, comparable within an allelic series); in test [9], 9.1 upbm affinity estimate (log intensity, higher = more binding, comparable within an allelic series); in [10], 9.05 upbm affinity estimate (log intensity, higher = more binding, comparable within an allelic series); in test [11], 9.06 upbm affinity estimate (log intensity, higher = more binding, comparable within an allelic series); in test [12], 9.05 upbm affinity estimate (log intensity, higher = more binding, comparable within an allelic series). Besides, in test [13], the binding signal was 9.03 upbm affinity estimate (log intensity, higher = more binding, comparable within an allelic series).

As to ATGGCCCG, the binding signal in test [1] is 8.97 upbm affinity estimate (log intensity, higher = more binding, comparable within an allelic series); in [2], 8.9 upbm affinity estimate (log intensity, higher = more binding, comparable within an allelic series); in [3], 9.08 upbm affinity estimate (log intensity, higher = more binding, comparable within an allelic series); in test [4] it was 9.03 upbm affinity estimate (log intensity, higher = more binding, comparable within an allelic series); in test [5], 9 upbm affinity estimate (log intensity, higher = more binding, comparable within an allelic series); in test [6], 8.97 upbm affinity estimate (log intensity, higher = more binding, comparable within an allelic series). For the same sequence, the binding signal is 8.99 upbm affinity estimate (log intensity, higher = more binding, comparable within an allelic series) in test [7]; 9.03 upbm affinity estimate (log intensity, higher = more binding, comparable within an allelic series) in test [8]; 9.09 upbm affinity estimate (log intensity, higher = more binding, comparable within an allelic series) in [9]; 8.99 upbm affinity estimate (log intensity, higher = more binding, comparable within an allelic series) in test [10]; 8.99 upbm affinity estimate (log intensity, higher = more binding, comparable within an allelic series) in test [11]; 9 upbm affinity estimate (log intensity, higher = more binding, comparable within an allelic series) in [12]. The binding signal in [13] is 9.05 upbm affinity estimate (log intensity, higher = more binding, comparable within an allelic series).
